Reference: PubChem BioAssay (NCI)
This is part of a sample that, as a whole, favours compounds with a hit. Of some 79,000 tested, about 15% had one in any assay. Values without a mark were called inactive. Calls of active or inactive are those of the source. Rule as the data show it: active = growth inhibition above about 70%; inactive = the rest.

Test: NCI Yeast Anticancer Drug Screen. Data for the sgs1 mgt1 strain (AID 161);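 also: 0% = growth of cultures given vehicle only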
Settings: S. cerevisiae sgs1 mgt1 strain, at 50.0 µM, active compounds read high
Outline: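 Mutant yeast exposed to compound; growth scored against vehicle-only wells.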
With Cc1cc2c(Br)cc(Br)c(O)c2nc1C(=O)c1ccccc1 the growth inhibition was 35.8%. For N=C1c2ccccc2-c2ccccc21, the growth inhibition was 40.2%. For COc1ccc(-c2cn(-c3ccccc3)c3ncnc(N)c23)cc1, the growth inhibition was 79.5% (active). For Nc1ccc(N=Nc2ccccc2)c2ccccc12, the growth inhibition was 98.5% (active). Compound CS(=O)(=O)C(=Cc1ccccc1Cl)S(C)(=O)=O has a growth inhibition of 4.05%. In the case of O=C1c2ccccc2C(=O)c2sc(Nc3cc(Cl)ccc3Cl)nc21, the growth inhibition is reported as 88.3% (active). For COC1=CC(=O)c2c(O)c3c(c(O)c2C1=O)C=C(C)OC3O (centres undefined), the growth inhibition was 89% (active). For NC(=S)N/N=C1\NC(=O)/C(=C/c2ccc3c(c2)OCO3)S1, the growth inhibition was -13.3%. In the case of CCN(CC)P(=S)(c1ccccc1CCP(=S)(c1ccccc1)c1ccccc1)N(CC)CC, the growth inhibition is reported as 97.6% (active). Work on CCC(=O)Oc1c(Cl)cc(Cl)c(Cl)c1Cl yielded a growth inhibition of 48.1%. CCOC(=O)C(C)(C)C showed a growth inhibition of 14.4%. For COC1=CC(=O)c2ncccc2C1=O, the growth inhibition was 84.8% (active). For O=C1CCSC(=S)N1c1ccccc1C(F)(F)F, the growth inhibition was 99.5% (active). Compound O=C1c2cccc(NCCNCCO)c2C(=O)c2cccc(NCCNCCO)c21 has a growth inhibition of 31%. For CCOc1cc2c(cc1O)CC[C@@H]1[C@@H]2CC[C@]2(C)[C@@H](O)CC[C@@H]12, the growth inhibition was 46.8%. In the case of S=C(N/N=C/c1ccccn1)N1CC2CCC(CC2)C1, the growth inhibition is reported as 92% (active). COc1ccc(Nc2nc3ccccc3s2)cc1 showed a growth inhibition of 38.3%. In the case of O=C(OCC1OC(OCC(OC(=O)c2ccccc2)C(OC(=O)c2ccccc2)C(OC(=O)c2ccccc2)c2cnn(-c3ccccc3)n2)C(OC(=O)c2ccccc2)C(OC(=O)c2ccccc2)C1OC(=O)c1ccccc1)c1ccccc1 (centres undefined), the growth inhibition is reported as 98% (active). For O=C(CBr)Nc1ccc(Cc2ccc(NC(=O)CBr)cc2)cc1, the growth inhibition was 98.2% (active). With CCOC(=O)Sc1nc2ccccc2[nH]1 the growth inhibition was 62.1%. C=C1OC(=O)C(=O)N1CC(=O)O showed a growth inhibition of -5.5%. With Nc1ncnc2c1ncn2C1OCC(O)C1O (centres undefined) the growth inhibition was 72.9% (active). Compound CCOC(=O)C(Cc1cc(I)c(Oc2ccc(OC)cc2)c(I)c1)NC(C)=O (centres undefined) has a growth inhibition of 69%. For BrCc1ccc([Si](c2ccccc2)(c2ccccc2)c2ccc(CBr)cc2)cc1, the growth inhibition was 53%. Work on O=C1OC(C2OC(=O)C(=O)C2C(=O)c2ccc(Cl)cc2)C(C(=O)c2ccc(Cl)cc2)C1=O (centres undefined) yielded a growth inhibition of 30.5%. For Cc1ccc2c(c1)NC(=O)C(N=[N+]=[N-])(c1ccccc1)C2=O (centres undefined), the growth inhibition was 90.2% (active). With NC(=O)C1CCCN1C(=O)C1CCCN(Cc2cc(CN3CCCC(C(=O)N4CCCC4C(N)=O)C3)cc(CN3CCCC(C(=O)N4CCCC4C(N)=O)C3)c2)C1 (centres undefined) the growth inhibition was 59.5%. In the case of CCCCN(CCCC)CC(O)Cc1cc2ccccc2c2ccccc12 (centres undefined), the growth inhibition is reported as 99.1% (active). For CN(/N=C\c1cccc([N+](=O)[O-])c1)C(c1cccc([N+](=O)[O-])c1)N(C)/N=C/c1cccc([N+](=O)[O-])c1 (centres undefined), the growth inhibition was 68.5%. With O=C(CCl)NC(=O)N(/N=C/c1ccco1)c1ccccc1 the growth inhibition was 55.2%. CC1CCN(CCCOC(=O)c2ccccc2)CC1 gave a growth inhibition of 62.1%. With COC(=O)C1=C(C(=O)OC)C2C(C)=CC(C)=CN2C(C(=O)OC)=C1C(=O)OC (centres undefined) the growth inhibition was 2.3%. Work on CO/N=C/c1ccc([N+](=O)[O-])s1 yielded a growth inhibition of 33.8%. With N/C(=N\N=C/c1ccc(O)c(O)c1O)NO the growth inhibition was 28.5%. In the case of CC1=C[P+](c2ccccc2)(c2ccccc2)C=C(c2ccccc2)O1, the growth inhibition is reported as 87.4% (active). For CC(C)SC(=S)Nc1ccc(Cl)c([N+](=O)[O-])c1, the growth inhibition was 99.5% (active). Work on Nc1ccc2oc(=O)c3ccccc3c2c1 yielded a growth inhibition of 48%. CCCCCSc1nc2ncnc(N)c2[nH]1 showed a growth inhibition of 1.65%. Work on CC(C)Cn1cnc2c(SCc3cccc(F)c3)nc(N)nc21 yielded a growth inhibition of 67.8%.
